Assay results from PubChem BioAssay AID1159580 (chemical genetic matrix, 2015).
Hit rate of the full screen: of about 5,500 compounds, about 2,000 (36%) were called active. About 18% were inconclusive and are not listed. No stated cut-off is given here; in the data, active means normalized growth mostly below about 0.91 (no sharp cut-off); inconclusive means no clear call, values can overlap the other calls; inactive means mostly above about 0.92. The list shows a part of the results.

Experiment: chemical genetic growth profiling, strain panel (AID 1159580);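 further: tested at 20 µM; growth read once vehicle control cultures reached saturation at 30 °C; 1 = growth at the plate median or of vehicle wells; lower values mean less growth of the strain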
Conditions: S. cerevisiae deletion strains, growth OD

Measured: normalized growth

N#CSCC(=O)c1ccccc1
active: locus YAR019C, strain CDC15, hits give low values 0.0948 | locus YBL105C, strain PKC1, hits give low values 0.0869 | locus YBR135W, strain CKS1, hits give low values 0.0998 | locus YBR136W, strain MEC1, hits give low values 0.0968 | locus YBR160W, strain CDC28, hits give low values 0.101 | locus YDL017W, strain CDC7, hits give low values 0.092 | locus YDL028C, strain MPS1, hits give low values 0.108 | locus YDL101C, strain DUN1, hits give low values 0.159 | locus YDL108W, strain KIN28, hits give low values 0.107 | locus YDL214C, strain PRR2, hits give low values 0.125 | locus YDR052C, strain DBF4, hits give low values 0.273 | locus YDR477W, strain SNF1, hits give low values 0.107 | locus YER123W, strain YCK3, hits give low values 0.121 | locus YER133W, strain GLC7, hits give low values 0.12 | locus YFL009W, strain cdc4, hits give low values 0.104 | locus YFL029C, strain CAK1, hits give low values 0.0973 | locus YFR003C, strain YPI1, hits give low values 0.0991 | locus YFR019W, strain FAB1, hits give low values 0.0919 | locus YGR040W, strain KSS1, hits give low values 0.119 | locus YGR052W, strain FMP48, hits give low values 0.127 | locus YGR092W, strain DBF2, hits give low values 0.0982 | locus YHR030C, strain SLT2, hits give low values 0.111 | locus YHR079C, strain IRE1, hits give low values 0.107 | locus YHR082C, strain KSP1, hits give low values 0.145 | locus YHR205W, strain SCH9, hits give low values 0.00392 | locus YIL147C, strain SLN1, hits give low values 0.0993 | locus YJL095W, strain BCK1, hits give low values 0.101 | locus YJL128C, strain PBS2, hits give low values 0.499 | locus YJL157C, strain FAR1, hits give low values 0.0986 | locus YJR016C, strain ILV3, hits give low values 0.0975 | locus YJR066W, strain TOR1 (second series), hits give low values 0.101 | locus YJR066W, strain TOR1, hits give low values 0.122 | locus YKL048C, strain ELM1, hits give low values 0.154 | locus YKL067W, strain YNK1, hits give low values 0.119 | locus YKL101W, strain HSL1, hits give low values 0.115 | locus YKL193C, strain SDS22, hits give low values 0.105 | locus YKL203C, strain TOR2, hits give low values 0.112 | locus YLR113W, strain HOG1, hits give low values 0.147 | locus YLR133W, strain CKI1, hits give low values 0.0895 | locus YLR403W, strain SFP1, hits give low values 0.0174 | locus YML070W, strain DAK1, hits give low values 0.126 | locus YMR001C, strain CDC5, hits give low values 0.0981 | locus YMR205C, strain PFK2 (second series), hits give low values 0.095 | locus YMR277W, strain FCP1, hits give low values 0.0965 | locus YNL006W, strain LST8, hits give low values 0.0939 | locus YNL020C, strain ARK1, hits give low values 0.0915 | locus YNL161W, strain CBK1, hits give low values 0.0943 | locus YNL183C, strain NPR1, hits give low values 0.13 | locus YNL207W, strain RIO2, hits give low values 0.121 | locus YNL222W, strain SSU72, hits give low values 0.0984 | locus YNL307C, strain MCK1 (second series), hits give low values 0.0995 | locus YOL078W, strain AVO1, hits give low values 0.107 | locus YOL136C, strain PFK27, hits give low values 0.14 | locus YOR061W, strain CKA2, hits give low values 0.158 | locus YOR119C, strain RIO1, hits give low values 0.132 | locus YOR231W, strain MKK1, hits give low values 0.118 | locus YOR329C, strain SCD5, hits give low values 0.0919 | locus YPL031C, strain PHO85, hits give low values 0.107 | locus YPL153C, strain RAD53, hits give low values 0.117 | locus YPL204W, strain HRR25, hits give low values 0.109 | locus YPL209C, strain IPL1, hits give low values 0.0967 | locus YPL256C, strain CLN2, hits give low values 0.135 | locus YPR025C, strain CCL1, hits give low values 0.0952 | locus YPR106W, strain ISR1, hits give low values 0.469 | locus YPR111W, strain DBF20, hits give low values 0.505 | strain NNK1, hits give low values 0.0857 | strain TSCII, hits give low values 0.0982
